Experimental data as given in PubChem BioAssay (NCI).
Values joined by “and” are separate entries in the source; they are usually repeats but may differ in a detail not shown here. Equal values may be shown once. The panel holds about 83,000 compounds, 20% with a hit somewhere; the sample as a whole holds those more often.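 48-hour exposure, single concentration, 96-well plates; percent growth endpoint where 0 means no net growth. Active: below 10.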 Values without a mark were called inactive. Active and inactive are the calls of the source.

The molecules below were run on ACHN renal (assay: NCI-60 one-dose screen, 48 h (100 = growth as untreated, 0 = no growth, -100 = all killed)). Conditions: 10 µM unless noted.
Cc1cc(C(C)(CC(C)C)c2ccc(O)c(C)c2)ccc1O showed a growth of 83.3%. O=C1c2cccnc2-c2nccc3c2c1nc1cc(Br)ccc13 was tested, and the growth was -72.9% (active) and -92.1% (active). NC(=S)N/N=C\c1nccc2c(C(F)(F)C(F)(F)C(F)(F)F)cccc12 was tested, and the growth was -0.888% (active). For N#CSCc1ccc(Cl)c(CSC#N)c1, the growth was 32.5%. CC(=O)Nc1cccc2cc(O)ccc12 was tested, and the growth was 104% and 109% and 100%. With O=C1c2ccccc2C(=O)c2sc(Nc3ccc(Cl)cc3)nc21 the growth was -23.4% (active). In the case of CCCCCC(CCCCC)C(=O)O, the growth was 109%. For CN(C)c1ccc(C(=C2C=CC(=[N+](C)C)C=C2)c2ccc(N(C)C)cc2)cc1 (tested in a mixture with another compound), the growth was -98.6% (active). In the case of Nc1ncnc2c1ncn2C1OC(CO)C(O)C1O (configuration not stated), the growth was 111% and 84.1% and 98.9%. Molecule Oc1c(Br)cc(Cl)cc1C(c1cc(Cl)cc(Br)c1O)C(Cl)(Cl)Cl has a growth of 10.5%. CC1OC(OC2C(OC3CCC4(C)C(CCC5(C)C4CC=C4C6CC(C)(C)CCC6(CO)C(O)CC45C)C3(C)C)OC(C(=O)O)C(OC3OC(COC4OC(CO)C(O)C(O)C4O)C(O)C(O)C3O)C2O)C(O)C(O)C1O (configuration not stated) was tested, and the growth was -100% (active). O=Nc1ccccc1N=O gave a growth of 84.5%. CN(Cc1cnc2nc(N)nc(N)c2n1)c1ccc(C(=O)NC(CCC(=O)O)C(=O)O)cc1 (configuration not stated) gave a growth of 26.8%. For CCCCCCCCCCCCCCNCc1ccccc1, the growth was 90.9%. For O=C(Nc1cccc(Br)c1)Oc1ccc(Cl)c2cccnc12, the growth was 10.1% [100 µM]. Cc1ccc2c(ccc3c[n+]4c5ccccc5ccc4n32)c1 gave a growth of 46.9%. With CCC(c1cccc(O)c1)C(CC)c1cccc(O)c1 (configuration not stated) the growth was 75.1%. CN(C)c1ccc(N=Nc2cccc3ccccc23)cc1 showed a growth of 91.3%. For CCOC(=O)/C=C/c1ccc([N+](=O)[O-])o1, the growth was 9.88% (active). With Cc1cc2nc(CS)[nH]c2cc1C the growth was 92%. CCCCCCC(C)c1ccccc1O (configuration not stated) (tested in a mixture with another compound) showed a growth of 110%. With Oc1c(Br)c(Br)c(O)c(Br)c1Br the growth was -33.2% (active). In the case of COC(=O)[C@@]12OC[C@]34[C@H]([C@@H](O)[C@@H]1O)[C@@]1(C)[C@H](O)C(=O)C=C(C)[C@@H]1C[C@H]3OC(=O)C(OC(C)=O)[C@@H]24 (some centres not stated), the growth was -39.2% (active). NC(=S)N/N=C/c1ccc(Cl)s1 showed a growth of 109%. Work on CCC(CC)COC(=O)c1ccc(O)c(O)c1 yielded a growth of 72.5%. With CCOc1ccc(-c2nc3ccc(-c4nc5ccc(N6CCN(C)CC6)cc5[nH]4)cc3[nH]2)cc1 the growth was -33.8% (active). In the case of Nc1nc(N)c2c(ccc3c2ccn3Cc2cccc([N+](=O)[O-])c2)n1, the growth was -97% (active). For O[C@H]1[C@H]2c3cc4c(cc3CN3CCC(=C[C@@H]1O)[C@H]23)OCO4, the growth was 9.15% (active). In the case of O=C1C=CC(=O)N1C1c2ccccc2-c2ccccc21, the growth was 57.8%. With COc1ccc(N=N/N=c2\sc3cc(OC)ccc3n2C)cc1 the growth was 97.4%. Work on C1=C(c2ccccc2)C(c2ccc(OCCN3CCCCC3)cc2)Oc2ccccc21 (configuration not stated) yielded a growth of 71.5%. For CC1SC(=S)N(c2ccc(Cl)cc2)C1=O (configuration not stated), the growth was 86.8% and 73.4%. Oc1ccc(/C=N/NC(=S)Nc2ccccc2)nc1 showed a growth of 12.3%.

What follows are molecules tested on A498 renal in the same assay as above. Conditions: 10 µM unless noted.
Cc1cc(C(C)(CC(C)C)c2ccc(O)c(C)c2)ccc1O showed a growth of 101%. O=C1c2cccnc2-c2nccc3c2c1nc1cc(Br)ccc13 was tested, and the growth was -52% (active) and -78.4% (active). N#CSCc1ccc(Cl)c(CSC#N)c1 was tested, and the growth was 18%. CC(=O)Nc1cccc2cc(O)ccc12 was tested, and the growth was 99.2% and 108% and 109%. For O=C1c2ccccc2C(=O)c2sc(Nc3ccc(Cl)cc3)nc21, the growth was 87.3%. With CCCCCC(CCCCC)C(=O)O the growth was 103%. CN(C)c1ccc(C(=C2C=CC(=[N+](C)C)C=C2)c2ccc(N(C)C)cc2)cc1 (tested in a mixture with another compound) was tested, and the growth was -93.2% (active). With Nc1ncnc2c1ncn2C1OC(CO)C(O)C1O (configuration not stated) the growth was 123% and 107% and 128%. In the case of Oc1c(Br)cc(Cl)cc1C(c1cc(Cl)cc(Br)c1O)C(Cl)(Cl)Cl, the growth was -12.4% (active). In the case of CC1OC(OC2C(OC3CCC4(C)C(CCC5(C)C4CC=C4C6CC(C)(C)CCC6(CO)C(O)CC45C)C3(C)C)OC(C(=O)O)C(OC3OC(COC4OC(CO)C(O)C(O)C4O)C(O)C(O)C3O)C2O)C(O)C(O)C1O (configuration not stated), the growth was -88% (active). With O=Nc1ccccc1N=O the growth was 110%. For CN(Cc1cnc2nc(N)nc(N)c2n1)c1ccc(C(=O)NC(CCC(=O)O)C(=O)O)cc1 (configuration not stated), the growth was 35.4%. In the case of CCCCCCCCCCCCCCNCc1ccccc1, the growth was 92.7%. O=C(Nc1cccc(Br)c1)Oc1ccc(Cl)c2cccnc12 was tested, and the growth was 96.1% [100 µM]. Cc1ccc2c(ccc3c[n+]4c5ccccc5ccc4n32)c1 was tested, and the growth was 16%. CCC(c1cccc(O)c1)C(CC)c1cccc(O)c1 (configuration not stated) showed a growth of 70.8%. With CN(C)c1ccc(N=Nc2cccc3ccccc23)cc1 the growth was 85.3%. CCOC(=O)/C=C/c1ccc([N+](=O)[O-])o1 gave a growth of 102%. With Cc1cc2nc(CS)[nH]c2cc1C the growth was 95.7%. Oc1c(Br)c(Br)c(O)c(Br)c1Br showed a growth of 127%. With COC(=O)[C@@]12OC[C@]34[C@H]([C@@H](O)[C@@H]1O)[C@@]1(C)[C@H](O)C(=O)C=C(C)[C@@H]1C[C@H]3OC(=O)C(OC(C)=O)[C@@H]24 (some centres not stated) the growth was -49.4% (active). Work on NC(=S)N/N=C/c1ccc(Cl)s1 yielded a growth of 97.1%. CCOc1ccc(-c2nc3ccc(-c4nc5ccc(N6CCN(C)CC6)cc5[nH]4)cc3[nH]2)cc1 was tested, and the growth was -91.6% (active). In the case of Nc1nc(N)c2c(ccc3c2ccn3Cc2cccc([N+](=O)[O-])c2)n1, the growth was -89.5% (active). With O[C@H]1[C@H]2c3cc4c(cc3CN3CCC(=C[C@@H]1O)[C@H]23)OCO4 the growth was 51.4%. For O=C1C=CC(=O)N1C1c2ccccc2-c2ccccc21, the growth was 93.8%. COc1ccc(N=N/N=c2\sc3cc(OC)ccc3n2C)cc1 was tested, and the growth was 97%. Molecule C1=C(c2ccccc2)C(c2ccc(OCCN3CCCCC3)cc2)Oc2ccccc21 (configuration not stated) has a growth of 94%. In the case of CC1SC(=S)N(c2ccc(Cl)cc2)C1=O (configuration not stated), the growth was 143% and 122%.
